Source: PubChem BioAssay (Tox21)
Records with an inconclusive call do not appear. Activity calls are given as the source filed them. Calls come from the whole dose curve; as a rule, active = well fitted inhibition curve with a large enough effect in the repeat runs; inconclusive = weak or mixed curves; inactive = no such curve, though single readings can be large or run the other way.

Target: Estrogen receptor (Homo sapiens) (UniProt P03372)
Test: qHTS assay to identify small molecule antagonists of the estrogen receptor alpha (ER-alpha) signaling pathway using the BG1 cell line in the presence of 0.1 nM 17-beta-estradiol (AID 1259244); note: nearly all actives have a fitted effect of over 50% in size
Settings: VM7Luc4E2 (BG1) ERE-luciferase, antagonist mode, 0.1 nM E2, 22 h; series mostly up to 92.4 µM; activity change, negative = inhibition: at the top concentration
Source text: National Center for Advancing Translational Sciences [NCATS]
NIH Chemical Genomics Center [NCGC]
U.S. Environmental Protection Agency [EPA]
National Institutes of Environmental Health Sciences [NIEHS]
National Toxicology Program [NTP]
U.S. Food and Drug Administration [FDA]
Estrogen receptor (ER), a member of the nuclear hormone receptor plays an important role in development, metabolic homeostasis and reproduction. Two subtypes of ER, ER-alpha and ER-beta, have similar expression patterns with some uniqueness in both types. Endocrine disrupting chemicals (EDCs) and their interactions with steroid hormone receptors like ER causes disruption of normal endocrine function. Therefore, it is important to understand the effect of environmental chemicals in ER signaling pathway. For identifying ER antagonists, VM7Luc4E2 cell line was used to screen against Tox21 compound libraries.
VM7Luc4E2 cell line (provided by Denison MS, University of California) endogenously express full-length ER-alpha and is stably transfected with a plasmid containing four estrogen responsive elements (ERE) upstream of a luciferase reporter gene. The current screening for identification of ER-alpha inhibitors against Tox21 compound libraries used lower concentration (0.1 nM) of 17beta-Estradiol as a stimulator.
Tox21 Assay Protocol Summary:
VM7Luc4E2 cells were cultured in phenol red free assay medium containing 10% charcoal stripped FBS for 5 days prior to the assay. The cells were dispensed at 4,000 cells/well in 4 uL of assay medium into white wall/solid-bottom 1536-well plates (Corning Life Sciences, Corning, NY) using a Multidrop Combi (ThermoFisher Scientific, Waltham, MA) dispenser. After the assay plates were incubated at 37C and 5% CO2 for 24 hr, 23 nL of compounds dissolved in DMSO, positive controls or DMSO only was transferred to the assay plates by a Pintool station (Kalypsys, San Diego, CA). The transfer of compounds was followed by the addition of 1 uL of 0.1 nM (final concentration) agonist (17beta-Estradiol)/assay medium using a Flying Reagent Dispenser (FRD, Aurora Discovery, San Diego, CA). The plates were incubated at 37C and 5% CO2 for 22 hr. For luciferase reporter gene assay, 4 uL of ONE-Glo reagent (Promega Corporation, Madison, WI) was added to each well using the FRD and after 30 min incubation at room temperature luminescence intensity was measured using ViewLux plate reader (PerkinElmer, Shelton, CT).
% is set by controls: 0 for no effect and ±100 for the full control effect; potency is the fitted concentration of half-maximal effect.

Estrogen receptor (Homo sapiens), sequence (P03372 whole entry, looked up): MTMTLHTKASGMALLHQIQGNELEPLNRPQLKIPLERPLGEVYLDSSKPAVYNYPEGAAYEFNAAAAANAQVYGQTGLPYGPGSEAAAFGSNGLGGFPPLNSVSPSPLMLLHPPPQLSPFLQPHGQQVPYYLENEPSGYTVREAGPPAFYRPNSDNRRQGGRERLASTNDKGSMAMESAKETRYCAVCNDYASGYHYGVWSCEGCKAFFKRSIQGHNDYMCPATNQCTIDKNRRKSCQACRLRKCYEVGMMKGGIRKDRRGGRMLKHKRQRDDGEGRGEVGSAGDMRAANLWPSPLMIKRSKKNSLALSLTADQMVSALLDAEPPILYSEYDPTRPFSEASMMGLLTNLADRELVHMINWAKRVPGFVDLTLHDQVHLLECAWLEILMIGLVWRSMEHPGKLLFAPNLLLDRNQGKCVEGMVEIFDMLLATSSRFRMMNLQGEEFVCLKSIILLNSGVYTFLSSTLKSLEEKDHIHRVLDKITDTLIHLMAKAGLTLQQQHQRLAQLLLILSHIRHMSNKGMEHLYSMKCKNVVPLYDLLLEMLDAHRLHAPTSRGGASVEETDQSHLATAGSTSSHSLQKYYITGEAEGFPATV

Question: `OC[C@H]1O[C@@H](n2cnc3c(=S)nc[nH]c32)[C@H](O)[C@@H]1O` was tested. Which “activity change, negative = inhibition” value did it give?
Answer: 74.2% [at 42.5 µM] (inactive)

Question: With `O=[N+]([O-])c1cc(C2CCCCC2)c(O)c([N+](=O)[O-])c1` as the compound, how does the Potency read?
Answer: 7.67 µM (active)

Question: `CCOC(=O)c1ccccc1C(=C1C=C(Br)C(=O)C(Br)=C1)c1cc(Br)c(O)c(Br)c1` was tested. Which “activity change, negative = inhibition” value did it give?
Answer: -15.5% [at 42.5 µM] (inactive)

Question: How did the “activity change, negative = inhibition” value turn out when `CC[N+](CC)(CCNC(=O)C(=O)NCC[N+](CC)(CC)Cc1ccccc1Cl)Cc1ccccc1Cl` was run?
Answer: -0.007% [at 42.5 µM] (inactive)

Question: How did the “activity change, negative = inhibition” value turn out when `C1COC1` was run?
Answer: 23.4% (inactive)

Question: Which “activity change, negative = inhibition” value does the source give for `C(=C\c1ccccc1)/c1ccccc1` here?
Answer: 37.7% (inactive)

Question: `C[C@@H](CN(C)C)CN1c2ccccc2Sc2ccccc21` was tested. Which “activity change, negative = inhibition” value did it give?
Answer: -17.1% [at 42.5 µM] (inactive)

Question: Which “activity change, negative = inhibition” value does the source give for `C[C@]1(Cn2ccnn2)[C@H](C(=O)O)N2C(=O)C[C@H]2S1(=O)=O` here?
Answer: 1.17% [at 42.5 µM] (inactive)

Question: With `O=C(O)C[C@H](NC(=O)OCc1ccccc1)C(=O)O` as the compound, how does the “activity change, negative = inhibition” value read?
Answer: 17.8% (inactive)

Question: For `O[C@@H]1CO[C@H]2[C@@H]1OC[C@@H]2O`, which “activity change, negative = inhibition” value is on record?
Answer: -1.63% [at 42.5 µM] (inactive)

Question: With `c1ccc(C[n+]2cccc3ccccc32)cc1` as the compound, how does the Potency read?
Answer: 27.3 µM (active)

Question: Which “activity change, negative = inhibition” value does the source give for `CC1(C)[C@H](C(=O)O)N2C(=O)C[C@H]2S1(=O)=O` here?
Answer: 9.1% [at 42.5 µM] (inactive)

Question: Which “activity change, negative = inhibition” value does the source give for `CN1CC(=O)N2[C@H](c3ccc4c(c3)OCO4)c3[nH]c4ccccc4c3C[C@@H]2C1=O` here?
Answer: 3.47% [at 42.5 µM] (inactive)

Question: Which Potency does the source give for `CC(C)=CCC/C(C)=C/CC/C(C)=C/C(=O)OCC(=O)[C@@]1(O)CC[C@H]2[C@@H]3CCC4=CC(=O)C=C[C@]4(C)[C@H]3[C@@H](O)C[C@@]21C` here?
Answer: 26.6 µM (active)

Question: With `CCOC(=O)/C=C/C(=O)OCC` as the compound, how does the “activity change, negative = inhibition” value read?
Answer: 3.02% (inactive)

Question: `N#[N+]c1ccc2c(S(=O)(=O)[O-])cccc2c1O` was tested. Which “activity change, negative = inhibition” value did it give?
Answer: -6.23% (inactive)

Question: For `O=C(O)CCc1nc(-c2ccccc2)c(-c2ccccc2)o1`, which “activity change, negative = inhibition” value is on record?
Answer: -5.01% [at 42.5 µM] (inactive)

Question: For `CCOC(=O)[C@H](CCc1ccccc1)N[C@@H](C)C(=O)N(CC(=O)O)C1Cc2ccccc2C1`, which “activity change, negative = inhibition” value is on record?
Answer: -8.4% [at 42.5 µM] (inactive)

Question: How did the “activity change, negative = inhibition” value turn out when `Cc1ccco1` was run?
Answer: 15.3% (inactive)

Question: How did the “activity change, negative = inhibition” value turn out when `CCCCCC#CC(=O)OC` was run?
Answer: 1.66% (inactive)

Question: With `FC(F)(F)c1ccccc1Cl` as the compound, how does the “activity change, negative = inhibition” value read?
Answer: 18.5% (inactive)

Question: With `O=C1c2ccccc2C(=O)C1c1nc2ccccc2c(Br)c1O` as the compound, how does the “activity change, negative = inhibition” value read?
Answer: 2% (inactive)

Question: Which “activity change, negative = inhibition” value does the source give for `OCCN1CCN(CCCN2c3ccccc3Sc3ccc(Cl)cc32)CC1` here?
Answer: 1.3% [at 42.5 µM] (inactive)

Question: Which “activity change, negative = inhibition” value does the source give for `O=C(OCC(O)CO)c1ccccc1Nc1ccnc2cc(Cl)ccc12` (stereo not given) here?
Answer: -0.318% [at 42.5 µM] (inactive)

Question: Which “activity change, negative = inhibition” value does the source give for `C=CC(=O)[O-].C=CC(=O)[O-].[Zn+2]` here?
Answer: 1.01% (inactive)

Question: For `CN1C(=O)OC(C)(C)C1=O`, which “activity change, negative = inhibition” value is on record?
Answer: 23.7% (inactive)

Question: `CC(C)(C)CC(=O)OCC(=O)[C@@]1(O)CC[C@H]2[C@@H]3CCC4=CC(=O)C=C[C@]4(C)[C@H]3[C@@H](O)C[C@@]21C` was tested. Which “activity change, negative = inhibition” value did it give?
Answer: -11% [at 42.5 µM] (inactive)

Question: For `Cc1cc(C)cc(N)c1`, which “activity change, negative = inhibition” value is on record?
Answer: 15.3% (inactive)

Question: Which “activity change, negative = inhibition” value does the source give for `COC(=O)C1=C(C)NC(C)=C(C(=O)O[C@@H]2CCCN(Cc3ccccc3)C2)[C@@H]1c1cccc([N+](=O)[O-])c1` here?
Answer: -5.66% [at 42.5 µM] (inactive)

Question: Which “activity change, negative = inhibition” value does the source give for `CCCCCCCCCI` here?
Answer: 23.7% (inactive)

Question: How did the “activity change, negative = inhibition” value turn out when `CN1CCCN=C1COC(=O)C(O)(c1ccccc1)C1CCCCC1` (stereo not given) was run?
Answer: 32.1% [at 42.5 µM] (inactive)

Question: How did the “activity change, negative = inhibition” value turn out when `CS(=O)(=O)c1ccc(-c2cn3ccccc3n2)cc1` was run?
Answer: -68.5% [at 42.5 µM] (inactive)

Question: For `CCOC(=O)c1ccc(I)cc1`, which “activity change, negative = inhibition” value is on record?
Answer: 58.9% (inactive)

Question: `CC(C)(C)C(=O)C(=O)O` was tested. Which “activity change, negative = inhibition” value did it give?
Answer: -1.8% (inactive)

Question: With `CC(=O)Oc1ccc([N+](=O)[O-])cc1CCl` as the compound, how does the “activity change, negative = inhibition” value read?
Answer: -5.03% (inactive)

Question: For `CCCC(C(=O)OCCN(CC)CC)(c1ccccc1)c1ccccc1`, which “activity change, negative = inhibition” value is on record?
Answer: -14.4% [at 42.5 µM] (inactive)

Question: For `COc1ccccc1Oc1c(NS(=O)(=O)c2ccc(C(C)(C)C)cc2)nc(-c2ncccn2)nc1OCCO`, which “activity change, negative = inhibition” value is on record?
Answer: 2.94% [at 42.5 µM] (inactive)

Question: With `CCc1ccccc1` as the compound, how does the “activity change, negative = inhibition” value read?
Answer: 15.9% (inactive)

Question: How did the “activity change, negative = inhibition” value turn out when `CNC(=O)c1cnn(-c2nc(N)c3ncn([C@@H]4O[C@H](CO)[C@@H](O)[C@H]4O)c3n2)c1` was run?
Answer: -0.936% [at 42.5 µM] (inactive)

Question: How did the “activity change, negative = inhibition” value turn out when `O=C(Cn1ccnc1[N+](=O)[O-])NCCO` was run?
Answer: 14.8% [at 42.5 µM] (inactive)
